Data from PubChem BioAssay AID1159580 (chemical genetic matrix, 2015).
Several values for one entry are separate records, joined by “and”; a condition that tells them apart may be missing. Identical values can stand only once. The campaign covered roughly 5,500 compounds. About 2,000 (36%) were called active. Not shown: some 18% with an inconclusive outcome. No stated cut-off is given here; in the data, active means normalized growth mostly below about 0.91 (no sharp cut-off); inconclusive means no clear call, values can overlap the other calls; inactive means mostly above about 0.92. This is one part of the list.

Test: chemical genetic growth profiling, strain panel (AID 1159580);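 further: tested at 20 µM; growth read once vehicle control cultures reached saturation at 30 °C; 1 = growth at the plate median or of vehicle wells; lower values mean less growth of the strain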
Details: S. cerevisiae deletion strains, growth OD

Measured: normalized growth

CC(=O)[C@H]1CCC2C3C[C@H](C)C4=CC(=O)CC[C@]4(C)C3[C@@H](O)C[C@@]21C (stereo partly drawn)
inactive: locus YAL021C, strain ccr4, active compounds read low 0.988 | locus YAL026C, strain drs2, active compounds read low 0.989 | locus YAL030W, strain snc1, active compounds read low 0.986 | locus YBL061C, strain skt5, active compounds read low 0.988 | locus YBR009C, strain hhf1, active compounds read low 1 | locus YBR021W, strain FUR4, active compounds read low 0.979 | locus YBR023C, strain chs3, active compounds read low 0.983 | locus YBR171W, strain sec66, active compounds read low 0.973 | locus YBR229C, strain ROT2, active compounds read low 0.994 | locus YBR231C, strain swc5, active compounds read low 0.994 | locus YBR279W, strain paf1, active compounds read low 0.99 | locus YCL011C, strain gbp2, active compounds read low 0.964 | locus YCL016C, strain dcc1, active compounds read low 0.953 | locus YCL029C, strain bik1, active compounds read low 0.983 | locus YCL061C, strain MRC1, active compounds read low 0.989 | locus YCL069W, strain vba3, active compounds read low 0.983 | locus YCR088W, strain abp1, active compounds read low 0.98 | locus YDL005C, strain med2, active compounds read low 0.984 | locus YDL035C, strain GPR1, active compounds read low 1.02 | locus YDL040C, strain nat1, active compounds read low 0.987 | locus YDL074C, strain BRE1, active compounds read low 0.98 | locus YDL101C, strain DUN1, active compounds read low 0.993 | locus YDL134C, strain PPH21, active compounds read low 1.01 | locus YDL185W, strain tfp1, active compounds read low 0.965 | locus YDL192W, strain arf1, active compounds read low 0.981 | locus YDR001C, strain nth1, active compounds read low 0.977 | locus YDR069C, strain doa4, active compounds read low 1.02 | locus YDR101C, strain arx1, active compounds read low 0.989 | locus YDR137W, strain rgp1, active compounds read low 0.921 | locus YDR159W, strain sac3, active compounds read low 1.01 | locus YDR162C, strain NBP2, active compounds read low 0.99 | locus YDR195W, strain ref2 0.997 | locus YDR297W, strain sur2, active compounds read low 0.985 | locus YDR318W, strain mcm21, active compounds read low 0.988 | locus YDR334W, strain swr1, active compounds read low 0.963 | locus YDR335W, strain msn5, active compounds read low 0.984 | locus YDR388W, active compounds read low 0.986 | locus YDR392W, strain spt3, active compounds read low 0.897 | locus YDR502C, strain sam2, active compounds read low 0.978 | locus YEL003W, strain gim4, active compounds read low 1 | locus YEL037C, strain rad23, active compounds read low 0.975 | locus YEL061C, strain CIN8 (second series), active compounds read low 0.977 | locus YEL061C, strain CIN8, active compounds read low 0.99 | locus YER015W, strain faa2, active compounds read low 0.992 | locus YER016W, strain bim1, active compounds read low 0.996 | locus YER110C, active compounds read low 0.969 | locus YER111C, strain swi4, active compounds read low 0.982 | locus YER155C, strain BEM2 (second series), active compounds read low 1 | locus YER155C, strain BEM2, active compounds read low 0.991 | locus YER167W, strain BCK2, active compounds read low 0.986 | locus YFR010W, strain ubp6, active compounds read low 0.986 | locus YGL078C, strain dbp3, active compounds read low 0.991 | locus YGL086W, strain mad1, active compounds read low 1.01 | locus YGL167C, strain pmr1, active compounds read low 0.971 | locus YGL173C, strain kem1, active compounds read low 0.995 | locus YGL227W, strain vid30, active compounds read low 0.978 | locus YGL240W, strain doc1, active compounds read low 1.02 | locus YGL248W, strain PDE1, active compounds read low 0.984 | locus YGL253W, strain hxk2, active compounds read low 0.976 | locus YGR135W, strain pre9, active compounds read low 0.939 | locus YGR252W, strain gcn5, active compounds read low 1.06 | locus YHR013C, strain ard1, active compounds read low 0.945 | locus YHR027C, strain rpn1, active compounds read low 0.98 | locus YHR030C, strain SLT2, active compounds read low 0.996 and 0.986 | locus YHR079C, strain IRE1 (second series), active compounds read low 0.98 | locus YHR079C, strain IRE1, active compounds read low 0.966 | locus YHR094C, strain hxt1, active compounds read low 0.984 | locus YHR129C, strain ARP1, active compounds read low 0.995 | locus YHR142W, strain chs7, active compounds read low 0.95 | locus YHR200W, strain rpn10, active compounds read low 0.981 | locus YIL066C, strain RNR3, active compounds read low 0.993 | locus YIL073C, strain SPO22, active compounds read low 0.899 | locus YIL125W, strain kgd1, active compounds read low 0.996 | locus YIR030C, strain dcg1, active compounds read low 0.975 | locus YJL092W, strain hpr5, active compounds read low 0.977 | locus YJL095W, strain BCK1 (second series), active compounds read low 0.982 | locus YJL095W, strain BCK1, active compounds read low 0.969 and 0.976 | locus YJL115W, strain asf1, active compounds read low 0.973 | locus YJL129C, strain trk1, active compounds read low 0.959 | locus YJL134W, strain LCB3, active compounds read low 0.99 | locus YJL154C, strain vps35, active compounds read low 0.972 | locus YJL164C, strain tpk1, active compounds read low 0.997 | locus YJL166W, strain qcr8, active compounds read low 0.979 | locus YJL168C, strain set2, active compounds read low 0.994 | locus YJL187C, strain SWE1 (second series), active compounds read low 0.993 | locus YJL187C, strain SWE1, active compounds read low 0.985 | locus YJR043C, strain POL32, active compounds read low 1.03 | locus YJR066W, strain TOR1, active compounds read low 0.925
